21 compounds from PubChem BioAssay (NCATS) can be followed below.

Results filed as inconclusive are left out. A call without a number means that no potency is given here. Activity calls are given as the source filed them. Calls follow the shape of the dose curve; as a rule, active = well fitted inhibition curve with a large enough effect; inconclusive = small, poorly fitted or top-dose-only effect; inactive = flat fitted curve, though single readings scatter.

For the test, the system named is CRL-7250. Description: qHTS assay to identify novel small-molecules to repurpose for Merkel cell carcinoma treatment (AID 1296009). Also: nearly all actives have a fitted effect of over 60% in size. The settings on record: MCC and control cell lines, CellTiter-Glo viability, 72 h; series mostly up to 92 µM. The procedure, abridged: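 Cell viability measured by CellTiter-Glo following 72 hr compound treatment at 37 degree celsius, with NPC and MIPE libraries tested in 8- and 11-point concentration series.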
On to `C/C=C(\C)C(=O)OC1CC2C(CC=C3CC(OC4CC(OC)C(OC5CC(OC)C(OC6CC(OC)C(OC7CC(OC)C(OC8CC(OC)C(OC9OC(CO)C(O)C(O)C9O)C(C)O8)C(C)O7)C(C)O6)C(C)O5)C(C)O4)CCC32C)C2(O)CCC(C(C)=O)C12C` (stereo unspecified), for which the outcome was “inactive [at 9.27 µM]”. As to `O=C(CN1C(=O)C2(CCCC2)NCC1c1cc(F)cc(F)c1)Nc1ccc2c(c1)CC1(C2)C(=O)Nc2ncccc21` (stereo unspecified), the Potency result is “inactive”. On the same count and under the same terms, the entry for `C=CC(C)(CC/C=C(\C)CC/C=C(\C)CC(O)/C=C(\C)C(=O)O)O[C@@H]1O[C@H](CO)[C@@H](O)[C@H](O)[C@H]1O[C@@H]1O[C@H](CO)[C@@H](O)[C@H](O)[C@H]1O` (stereo partly specified) is “inactive”; for `CC1[C@@H](O)[C@@H](O)C2[C@]3(C)C(C[C@H]4OC(=O)[C@H](O)[C@]1(O)[C@@]24C)C(C)(O)C[C@H](O)[C@H]3O` (stereo partly specified) it is “inactive”.

Take `O=C(O)Cc1nn(Cc2nc3cc(C(F)(F)F)ccc3s2)c(=O)c2nccnc12`: the Potency entry is “inactive”.

`CCc1nnc(NS(=O)(=O)c2ccc(NC(=S)NC(=O)/C=C/c3ccc(F)cc3)cc2)s1`: the Potency entry is “inactive”. With `C=C1C2(CCC(=O)OC2(C)C)CC(OC(=O)/C(C)=C/C)C2(C)C13OC14C(=O)OC(C)(C(=O)C12C(=O)OC4C)C3OC(C)=O` (stereo unspecified), the Potency result is “inactive”.

With `COC(=O)[C@H](O)[C@H]1C(C)(C)[C@H](OC(C)=O)[C@@]2(O)C(=O)[C@]1(C)C1CC[C@]3(C)C(CC(=O)O[C@H]3c3ccoc3)[C@]13O[C@@H]32` (stereo partly specified), the Potency result is “inactive”. On the same count and under the same terms, the entry for `COc1cc(C(C)=O)c(OC)c2c1OC(C)(C)C=C2` is “inactive”.

For the compound `COc1ccc2cc(C(C)C(=O)Oc3ccc(C(N)=S)cc3)ccc2c1` (stereo unspecified), the Potency entry is “inactive”. On to `CC1C2=CC(=O)OC2(O)CC2C1C(O)CC1C(C)(CO)CCCC21C` (stereo unspecified), for which the Potency entry was “inactive”. The same measure, in the same setting: under `CC(C)C1CCC(C(=O)N[C@@H](Cc2ccccc2)C(=O)O)CC1` (stereo partly specified) stands “inactive”; under `CCCSc1nc(NC2CC2c2ccc(F)c(F)c2)c2nnn(C3CC(OCCO)C(O)C3O)c2n1` (stereo unspecified), “inactive”. As to `COc1c(OC2OC(CO)C(O)C(O)C2O)ccc(O)c1C(=O)OCc1ccccc1O[C@@H]1O[C@H](CO)[C@@H](O)[C@H](O)[C@H]1O` (stereo partly specified), the Potency result was “inactive”. `CC1(CO)CC(O)C2(C)CCC3(C)C(=CCC4C5(C=O)CCC(OC6OC(C(=O)O)C(O)C(O)C6OC6OC(C(=O)O)C(O)C(O)C6O)C(C)(C)C5CCC43C)C2C1` (stereo unspecified): the outcome is “inactive [at 9.27 µM]”.

As for `C/C=C/[C@@H]1C=C[C@@H]2C[C@H](C)CC[C@H]2[C@]1(C)/C(O)=C1/C(=O)[C@@H](CO)N(C)C1=O`, the Potency entry is “inactive”. Consider `C=C1CC[C@H]2[C@@](C)(CCC(O)[C@@]2(C)CO)[C@@H]1C/C=C(/C(=O)O)C(O)CO` (stereo partly specified), for which the Potency result is “inactive”. For `FC(F)(F)c1cc(C(F)(F)F)c2ccc3nc(-c4nnco4)cn3c2n1`, the Potency result is “inactive”. The same measure, in the same setting: under `c1ccc(C(OC2CCN(CCCc3nn[nH]n3)CC2)c2ccccc2)cc1` stands “inactive”; under `CC(=O)OC1CC(C)C2(CCC3(CC(=O)OC3O)O2)C2(C)CCCC(C)(C)C12` (stereo unspecified), “inactive”. The same measure, in the same setting: under `CC1(C)CC[C@]2(C(=O)O[C@@H]3O[C@H](CO)[C@@H](O)[C@H](O)[C@H]3O)CC[C@]3(C)C(=CCC4[C@@]5(C)C[C@@H](O)[C@H](O)[C@@](C)(CO)C5[C@H](O)C[C@]43C)C2[C@@H]1O` (stereo partly specified) stands “inactive”.
